Source: PubChem BioAssay (Tox21)
Records with an inconclusive call do not appear. Active and inactive are the calls of the source. Unless noted, calls follow the shape of the full dose curve.

Key:
[1] = Nuclear factor erythroid 2-related factor 2/antioxidant responsive element (Nrf2/ARE) small molecule agonists: qHTS cell viability counter screen in human keratinocytes (AID 1919968; active = well fitted curve in the direction sought with a large enough effect in the repeat runs; an effect the other way counts as inactive or inconclusive; also: nearly all actives have a fitted effect of over 55% in size)
Summary of the method: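 Parallel cytotoxicity read: KeratinoSens HaCaT cells, compound treatment 23 h, viability by CellTiter-Fluor fluorescence 1 h post-reagent.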

[2] = target: Gonadotropin-releasing hormone receptor (Homo sapiens) (UniProt P30968); test: Human gonadotropin-releasing hormone receptor (GnRHR) small molecule agonists, calcium flux assay in GnRHR-HEK293 cells (AID 1920063); also: nearly all actives have a fitted effect of over 35% in size
Summary of the method: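 Calcium flux, agonist mode, human GnRHR stably integrated in HEK293; dye 1 h at 37 C before compound; Ex/Em=480/540 kinetic read, 3 min; 15 concentrations, triplicate.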

[3] = target: KiSS-1 receptor (Homo sapiens) (UniProt Q969F8); test: Human kisspeptin (KISS1R) small molecule agonists, calcium flux assay in KISS1R-HEK293 cells (AID 1920064; active = well fitted curve in the direction sought with a large enough effect in the repeat runs; an effect the other way counts as inactive or inconclusive)
Summary of the method: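 Triplicate 15-concentration series were applied to dye-loaded human KISS1R HEK293 cells, and agonist-evoked calcium fluorescence was captured for 3 min.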

[4] = G protein-coupled receptor (GPCR) small molecule agonists, calcium flux assay: HEK293 wild type cell line counter screen (AID 1920065)
Summary of the method: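 Non-specific calcium responders were flagged by adding DMSO-dissolved compounds to dye-loaded cells and reading 480/540 nm fluorescence each second for 3 min; ATP served as positive control.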

[5] = p53 small molecule agonists, cell-based qHTS assay with human liver microsomes (AID 1963577);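 also: p53 response element beta-lactamase reporter cells with liver microsomes plus NADPH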
Summary of the method: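 16 h, 37 C exposure of p53RE-bla cells to compounds with human liver microsomes and NADPH (0.5 mg/mL final each); detection via LiveBLAzer mixture, 2 h dark at room temperature.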

[6] = p53 small molecule agonists, cell-based qHTS assay with rat liver microsomes (AID 1963578)
Summary of the method: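 With rat liver microsomes and NADPH present (0.5 mg/mL final each), p53RE-bla cells are treated with compound for 16 h at 37 C. LiveBLAzer detection mixture is then applied for 2 h at room temperature in the dark.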

[7] = p53 small molecule agonists, cell-based qHTS assay with human liver microsomes: qHTS cell viability counter screen (AID 1963579); also: nearly all actives have a fitted effect of over 45% in size
Summary of the method: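 In this multiplexed counter screen, the reporter plates were subsequently treated with CellTiter-Glo so that cell viability, reflected by luminescence, could be recorded for p53RE-bla cells dosed 16 h with compounds under microsomal activation (HLM and NADPH).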

[8] = p53 small molecule agonists, cell-based qHTS assay with rat liver microsomes: qHTS cell viability counter screen (AID 1963580); also: nearly all actives have a fitted effect of over 45% in size
Summary of the method: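 Cytotoxicity counter screen: intracellular ATP read by CellTiter-Glo luminescence in the p53 reporter wells. HCT-116 p53RE-bla cells were treated for 16 h at 37 C alongside rat liver microsomes and NADPH, each 0.5 mg/mL final.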

[9] = p53 small molecule agonists, cell-based qHTS assay: qHTS cell viability counter screen (AID 1963581); also: nearly all actives have a fitted effect of over 45% in size
Summary of the method: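 Multiplexed with the reporter read, a CellTiter-Glo step (30 min, room temperature) gauges ATP-based viability of HCT-116 p53RE-bla cells after 16 h compound incubation at 37 C.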

[10] = p53 small molecule agonists, cell-based qHTS assay (AID 1963582; active = well fitted activation curve with a large enough effect in the signal ratio in the repeat runs, not every such curve was filed as active; the % refers to the signal ratio)
Summary of the method: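 Beta-lactamase reporter cells (p53RE-bla) treated with compounds for 16 h at 37 C; FRET substrate, 2 h, room temperature; fluorescence intensity.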

[11] = target: 5-hydroxytryptamine receptor 2A (Homo sapiens) (UniProt P28223); test: 5-hydroxytryptamine receptor 2A (HTR2A) small molecule antagonists, cell-based qHTS assay (AID 1963586); also: nearly all actives have a fitted effect of over 45% in size
Summary of the method: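 CHO cells stably expressing human HTR2A were plated for 18 h at 37 C, then loaded with calcium dye for 1 h. Compounds were preincubated 5 min at room temperature before DOI (4 nM solution) was added. Kinetic fluorescence was read for 3 min.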

[12] = target: 5-hydroxytryptamine receptor 2A (Homo sapiens) (UniProt P28223); test: 5-hydroxytryptamine receptor 2A (HTR2A) small molecule agonists, cell-based qHTS assay (AID 1963587); also: nearly all actives have a fitted effect of over 30% in size
Summary of the method: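 Kinetic calcium-flux fluorescence (2 min, 1 sec intervals) after compound addition in agonist mode. HTR2A-CHO cells were cultured 18 h, then dye-loaded 1 h at 37 C.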

[13] = target: Muscarinic acetylcholine receptor M1 (Homo sapiens) (UniProt P11229); test: Cholinergic receptor muscarinic 1 (CHRM1) small molecule antagonists, cell-based qHTS assay (AID 1963588); also: nearly all actives have a fitted effect of over 40% in size
Summary of the method: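 Compounds were tested at 15 concentrations in three independent runs. Dye-loaded CHRM1-CHO cells were exposed 5 min at room temperature before stimulation by acetylcholine added at 50nM. Intracellular calcium was read kinetically on FDSS for 3 min.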

[14] = target: Muscarinic acetylcholine receptor M1 (Homo sapiens) (UniProt P11229); test: Cholinergic receptor muscarinic 1 (CHRM1) small molecule agonists, cell-based qHTS assay (AID 1963589); also: nearly all actives have a fitted effect of over 35% in size
Summary of the method: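 qHTS, 15-point titration, 3 independent runs: compounds pin-transferred onto dye-loaded CHRM1-CHO cells (human M1), calcium fluorescence followed every second to detect agonism.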

[15] = cAMP Responsive Elements (CRE) small molecule agonists, cell-based qHTS assay (AID 1963590)
Summary of the method: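 Quantitative HTS for CRE agonists: HEK 293T CRE-bla cells, overnight plating, 3 h compound incubation at 37 C/5% CO2, then 2 h room-temperature LiveBLAzer B/G FRET substrate loading.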

[16] = cAMP Responsive Elements (CRE) small molecule antagonists, cell-based qHTS assay (AID 1963591; active = well fitted inhibition curve with a large enough effect in the signal ratio in the repeat runs, not every such curve was filed as active; the % refers to the signal ratio)
Summary of the method: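 Fluorescence intensity from cleaved LiveBLAzer B/G substrate (2 h, room temperature) quantified CRE-bla activity in HEK 293T cells exposed 3 h to compound with 0.25 uM final NKH477.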

[17] = target: Beta-2 adrenergic receptor (Homo sapiens) (UniProt P07550); test: Adrenergic beta2 receptor (ADRB2) small molecule antagonists, cell-based qHTS assay (AID 1963592); also: series mostly up to about 92 µM; nearly all actives have a fitted effect of over 50% in size
Summary of the method: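 Assay format: CHO-ADRB2 cells, 18-20hr seeding at 37C/5% CO2, then compound plus 1nM isoproterenol agonist mix for 0.5hr RT. Homogeneous time-resolved fluorescence cAMP detection after 1hr, expressed as 665/615 nm ratio.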

[18] = target: Beta-2 adrenergic receptor (Homo sapiens) (UniProt P07550); test: Adrenergic beta2 receptor (ADRB2) small molecule agonists, cell-based qHTS assay (AID 1963593);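 also: CHO cells stably overexpressing human ADRB2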
Summary of the method: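 CHO cells stably over-expressing ADRB2 were plated overnight at 37C, then dosed with compounds plus a stimulation mix containing 100uM IBMX and 25uM Ro-20-1724 for 0.5hr at room temperature. cAMP was measured by HTRF competition, 1hr.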

[19] = target: D(2) dopamine receptor (Homo sapiens) (UniProt P14416); test: Dopamine D2 receptor (DRD2) small molecule agonists, cell-based qHTS assay (AID 1963594); also: nearly all actives have a fitted effect of over 35% in size
Summary of the method: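 cAMP accumulation in DRD2-HEK293 cells measured by HTRF after 1 h detection; compounds added 10 min before NKH477 (200nM […]) forskolin-analogue stimulation, 30 min at room temperature, with Ro20-1724 present at 0.1 mM final.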

[20] = target: D(2) dopamine receptor (Homo sapiens) (UniProt P14416); test: Dopamine D2 receptor (DRD2) small molecule antagonists, cell-based qHTS assay (AID 1963595; active = well fitted inhibition curve with a large enough effect in the signal ratio in the repeat runs, with a control signal flat; the % refers to the signal ratio)
Summary of the method: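 In this cell-based antagonist screen, compounds act for 10 min at room temperature before a 30 min challenge with 12 nM quinpirole and 200 nM NKH477. cAMP is quantified by HTRF competition in DRD2-HEK293 cells containing 0.1 mM Ro20-1724.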

Measured: Potency

D(2) dopamine receptor (Homo sapiens), sequence (P14416 whole entry, looked up): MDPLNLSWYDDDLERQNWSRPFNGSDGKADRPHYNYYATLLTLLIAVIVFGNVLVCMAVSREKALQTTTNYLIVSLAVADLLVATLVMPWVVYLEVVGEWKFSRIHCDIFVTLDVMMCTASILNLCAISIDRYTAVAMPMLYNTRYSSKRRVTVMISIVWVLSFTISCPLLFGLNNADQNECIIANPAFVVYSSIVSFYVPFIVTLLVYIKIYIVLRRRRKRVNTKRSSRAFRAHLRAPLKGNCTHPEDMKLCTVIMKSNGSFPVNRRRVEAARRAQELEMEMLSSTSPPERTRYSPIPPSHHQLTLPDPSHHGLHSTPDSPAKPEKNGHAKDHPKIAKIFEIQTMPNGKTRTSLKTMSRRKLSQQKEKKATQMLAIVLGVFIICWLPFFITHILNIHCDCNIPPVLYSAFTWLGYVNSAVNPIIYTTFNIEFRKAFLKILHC
Muscarinic acetylcholine receptor M1 (Homo sapiens), sequence (P11229 whole entry, looked up): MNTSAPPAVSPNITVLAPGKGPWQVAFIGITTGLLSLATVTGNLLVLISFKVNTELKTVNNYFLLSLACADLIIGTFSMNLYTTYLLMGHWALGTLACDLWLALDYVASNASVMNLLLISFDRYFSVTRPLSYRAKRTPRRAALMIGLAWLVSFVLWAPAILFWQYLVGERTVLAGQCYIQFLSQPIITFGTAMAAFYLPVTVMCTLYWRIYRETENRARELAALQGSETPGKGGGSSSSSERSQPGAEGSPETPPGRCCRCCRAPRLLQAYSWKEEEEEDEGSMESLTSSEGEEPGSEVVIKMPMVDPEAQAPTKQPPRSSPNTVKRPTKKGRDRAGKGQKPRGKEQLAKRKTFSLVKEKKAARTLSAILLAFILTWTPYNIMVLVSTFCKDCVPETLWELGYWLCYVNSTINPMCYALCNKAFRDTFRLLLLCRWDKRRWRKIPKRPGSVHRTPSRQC
Beta-2 adrenergic receptor (Homo sapiens), sequence (P07550 whole entry, looked up): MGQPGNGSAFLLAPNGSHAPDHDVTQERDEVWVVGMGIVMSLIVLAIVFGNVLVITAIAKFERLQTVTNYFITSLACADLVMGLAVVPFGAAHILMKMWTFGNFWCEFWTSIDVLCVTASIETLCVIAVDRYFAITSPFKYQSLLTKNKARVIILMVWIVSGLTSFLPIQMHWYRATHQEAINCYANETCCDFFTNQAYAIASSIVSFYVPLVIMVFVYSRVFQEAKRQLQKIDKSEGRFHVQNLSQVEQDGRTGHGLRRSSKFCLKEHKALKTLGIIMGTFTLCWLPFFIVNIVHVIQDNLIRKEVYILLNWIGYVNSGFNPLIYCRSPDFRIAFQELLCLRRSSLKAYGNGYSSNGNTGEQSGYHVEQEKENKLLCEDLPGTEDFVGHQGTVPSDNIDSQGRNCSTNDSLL
KiSS-1 receptor (Homo sapiens), sequence (Q969F8 whole entry, looked up): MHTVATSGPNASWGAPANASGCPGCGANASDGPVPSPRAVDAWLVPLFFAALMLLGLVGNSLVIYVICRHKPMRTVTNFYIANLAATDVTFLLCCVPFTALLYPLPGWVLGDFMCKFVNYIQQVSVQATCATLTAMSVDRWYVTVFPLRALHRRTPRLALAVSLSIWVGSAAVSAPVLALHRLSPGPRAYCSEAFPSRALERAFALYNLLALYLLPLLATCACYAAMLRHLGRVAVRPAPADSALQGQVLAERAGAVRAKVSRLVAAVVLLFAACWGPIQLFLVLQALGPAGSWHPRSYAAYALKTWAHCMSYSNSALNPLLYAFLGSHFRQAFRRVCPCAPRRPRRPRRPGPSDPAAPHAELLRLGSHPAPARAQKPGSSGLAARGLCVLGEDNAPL
Gonadotropin-releasing hormone receptor (Homo sapiens), sequence (P30968 whole entry, looked up): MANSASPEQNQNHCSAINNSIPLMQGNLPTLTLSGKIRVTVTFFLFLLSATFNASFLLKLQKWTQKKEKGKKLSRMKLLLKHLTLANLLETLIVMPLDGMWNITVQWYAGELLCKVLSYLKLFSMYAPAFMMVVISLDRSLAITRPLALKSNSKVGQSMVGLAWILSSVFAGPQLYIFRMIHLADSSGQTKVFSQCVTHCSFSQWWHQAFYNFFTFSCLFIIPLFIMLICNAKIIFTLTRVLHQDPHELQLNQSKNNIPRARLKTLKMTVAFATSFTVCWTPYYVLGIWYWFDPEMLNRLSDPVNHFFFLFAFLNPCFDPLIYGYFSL
5-hydroxytryptamine receptor 2A (Homo sapiens), sequence (P28223 whole entry, looked up): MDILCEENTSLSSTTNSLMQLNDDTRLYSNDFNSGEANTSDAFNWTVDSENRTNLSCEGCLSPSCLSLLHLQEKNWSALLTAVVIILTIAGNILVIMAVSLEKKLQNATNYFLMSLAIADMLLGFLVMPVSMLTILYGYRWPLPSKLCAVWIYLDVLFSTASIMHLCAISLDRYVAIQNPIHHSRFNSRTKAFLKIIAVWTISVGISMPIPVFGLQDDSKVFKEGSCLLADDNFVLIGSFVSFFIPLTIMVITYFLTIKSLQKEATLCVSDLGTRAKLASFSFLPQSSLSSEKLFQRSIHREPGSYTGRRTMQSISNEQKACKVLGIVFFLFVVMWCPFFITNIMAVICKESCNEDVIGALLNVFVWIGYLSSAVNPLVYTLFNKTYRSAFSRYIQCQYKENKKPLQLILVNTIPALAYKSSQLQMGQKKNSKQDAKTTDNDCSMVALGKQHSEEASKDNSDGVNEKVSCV

CC(=O)Oc1ccc(C(=C2CCCCC2)c2ccc(OC(C)=O)cc2)cc1
not listed: [20]
inactive: all other assays above

CC(=O)c1ccc(OCC(=O)N2CCCCC2)cc1
not listed: [18]
inactive: all other assays above

C=C(C)C(=O)OC
not listed: [18]
inactive: all other assays above

COC(C)CCO (stereo unspecified)
not listed: [17] | [18]
inactive: all other assays above

Cc1ccc2c(Br)cc(Br)c(O)c2n1
not listed: [16] | [18] | [19]
inactive: all other assays above

CC(C)Cc1ccc(CC(=O)O)cc1
not listed: [18]
inactive: all other assays above
